High-throughput results (PubChem BioAssay)
NadD inh: blocks S. aureus nicotinate mononucleotide adenylyltransferase; purified NadD enzyme, colorimetric absorbance read-out; 360,000 compounds, 0.78% hits; inhibition, % at 20 µM; in the data active = inhibition above about 26%
CRFR2-BP antag: CRF-BP/CRF-R2 complex antagonism; HEK293 CRF-R2/CRF-BP, CRF-induced calcium fluorescence; inhibition, % at 11.8 µM; 350,000 compounds, 0.59% hits; AID 588475;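 active = inhibition of the ligand-induced calcium signal above about 50% at the single tested concentration, limit read from the data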
CendR NRP1 mod: NRP-1/CendR interaction modulation; inhibition, % at 25 µM; FAM-RPARPAR peptide binding to NRP-1, fluorescence polarization; AID 602438; O14786; 360,000 compounds, 0.85% hits;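 active = inhibition or corrected inhibition above about 18%, plus a signal ratio from 0.5 to 1.5, limit read from the data, passing the limit was not always enough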
FAS-TE inh: blocks the thioesterase domain of human fatty acid synthase | P49327 | recombinant FAS-TE, OMFH fluorogenic substrate, fluorescence endpoint | inhibition, % at 15 µM | 360,000 compounds, 0.67% hits;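 active = compounds whose normalised, plate-corrected inhibition of enzyme fluorescence in the single-dose primary screen is 50% or more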;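 also: 0% = DMSO with enzyme and 100% = substrate without enzyme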
Myeloid diff 2: compounds promoting myeloid differentiation; AID 624256; calls only at 10 µM; ER-HoxA9 myeloid progenitors, lysozyme-GFP differentiation, flow cytometry; 360,000 compounds, 1% hits;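 active = normalized GFP-positive differentiation at or above the plate's own cutoff, the solvent-only control mean plus 3 SD; inconclusive = no clear call, values can overlap the other calls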;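 also: cells exposed to compound for four days before flow analysis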
NadD conf: NadD (S. aureus) inhibition, single concentration confirmation; shares compounds with NadD inh; purified S. aureus NadD, colorimetric enzyme assay; inhibition, % at 20 µM; 2,000 compounds, 13% hits; AID 624309; in the data active = inhibition mostly above about 42%, no sharp cut-off; inactive = mostly below about 42%
The depositor's hits bear a star; i = inactive; ? = inconclusive; . = no result shown; + = active, no number. A selection: hits, their analogues and other compounds. The true share with any hit is near 3.6%.

SMILES	NadD inh	CRFR2-BP antag	CendR NRP1 mod	FAS-TE inh	Myeloid diff 2	NadD conf
O=C(NC(=S)Nc1cc(-c2nc3ccccc3[nH]2)ccc1Cl)c1ccc2c(c1)OCO2	30*	0	-8	0	?	47*
O=S(=O)(Nc1ccc2c(c1)nc1n2CCN(Cc2ccccc2)C1)c1ccc(Cl)cc1	32*	-33	-47	2	i	43
Cc1ccccc1C(=O)NNC(=O)C1CCN(C(=O)Nc2ccccc2)CC1	-1	-1	-6	-3	i	.
O=C(Nc1ccc2c(c1)OCCO2)c1ccccc1F	-1	4	6	0	i	.
NC(=O)[C@@H]1CC2(CC(c3cccc(NC(=O)COc4ccc(Cl)cc4)c3)=NO2)CN1C(=O)COc1ccc(Cl)cc1 (stereo not given in full)	48*	0	-12	39	i	24
Cc1ccc(CNC(=O)c2ccc(N3CCC4(CC3)CC(c3cccc(Br)c3)=NO4)c(NC(=O)c3ccc(Cl)c([N+](=O)[O-])c3)c2)cc1	34*	3	-13	14	i	-3
O=[N+]([O-])c1cc2c(cc1/C=N/Nc1nc(Nc3ccccc3)nc(N3CCCCC3)n1)OCO2	39*	-8	-24	24	i	3
CCNc1ccc(Br)cc(C(=O)/C=C/c2ccc(Cl)cc2Cl)c1=O	39*	-41	-145	5	i	11
CCc1cccc(CC)c1NC(=O)C1SC(=Nc2ccccc2C)C(c2nc3ccccc3s2)=C1N (stereo not given)	32*	14	-6	14	i	6
COc1ccc2cc(-c3cc(C(=O)OCC(=O)Nc4c(C)n(C)n(-c5ccccc5)c4=O)c4ccccc4n3)ccc2c1	40*	-11	-13	49	i	12
O=C(CSc1nccc(=O)[nH]1)Nc1ccc2ccccc2c1	-3	3	-14	-1	i	.
COc1cc(NC(=O)CSc2ncnc3sc4c(c23)CCC(C)C4)c(C(=O)O)cc1OC (stereo not given)	36*	3	-36	12	i	21
CCN(CC)c1nc2c3c(nc4c(c3c1C#N)CC(=O)N4c1ccc(Cl)cc1)NC(C)=N2	45*	9	-66	31	i	27
O=C1C=C(c2cc(F)ccc2F)C[C@@H](c2ccc(F)cc2)C1	-9	3	-8	26	i	.
Cc1cccc(C)c1NC(=S)N(CCCN1CCN(C)CC1)Cc1cccs1	-6	11	-6	-4	i	.
O=C(O)c1ccccc1C=NN1CCCCCC1	4	18	-21	-6	i	.
CCCc1cc(=O)[nH]c(SCC(=O)Nc2sc3c(c2C#N)CCC(C)C3)n1 (stereo not given)	28*	5	-20	14	i	45
CCOC(=O)C1C(=O)C=C(c2ccc(C)cc2)CC1c1ccco1 (stereo not given)	3	0	-12	17	i	.
Cc1cc(-c2csc(NC(=O)c3ccccc3C(F)(F)F)n2)c(C)n1Cc1ccccc1	33*	-35	-31	-2	i	20
O=C(Nc1cccc(S(=O)(=O)NC2=NCCCCC2)c1)c1cc(-c2ccco2)nc2ccccc12	46*	6	-42	4	i	59*
CCOC(=O)c1ccc2c(c1)nc(SCC(=O)c1ccco1)n2CC	-2	-11	4	5	i	.
C/C(=N\NC(=O)c1ccc(OC2OCCOC2Oc2ccc(C(=O)N/N=C(\C)c3ccncc3)cc2)cc1)c1ccncc1 (stereo not given)	32*	3	-79	-1	i	11
CN(Cc1c(C(=O)N/N=C/c2ccccc2O)nnn1-c1nonc1N)C1CCCCC1	8	-7	8	8	i	.
Cc1nn(CCCC(=O)N2CCN(c3ccc(F)cc3)CC2)c(C)c1[N+](=O)[O-]	-5	-1	-1	20	i	.
CC(=O)c1cccc(NC(=O)C2C3C=CC(C3=C(c3ccccc3)c3ccccc3)C2C(=O)O)c1 (stereo not given)	37*	-6	-28	14	i	50*
COc1cccc(OC)c1C(=O)OCCCOC(=O)c1c(OC)cccc1OC	-14	48	10	5	i	.
CCCCN1C(=O)C(O)(c2ccccc2)c2cc(Br)ccc21 (stereo not given)	-7	3	13	10	.	.
CC(NC(=O)COC(=O)CN1C(=O)NC2(CCCC2)C1=O)c1ccc(F)cc1 (stereo not given)	-1	11	-2	-5	i	.
CCO[C@@H]1OC(C(=O)N2CCOCC2)=C[C@H](c2ccc(C(F)(F)F)cc2)[C@H]1CCCO	4	0	13	-5	i	.
